A short description of experiment [1]: qHTS RealTime-Glo MT Cell Viability Assay in HepG2 cells - 40 hour (AID 1224870). Note: nearly all actives have a fitted effect of over 50% in size. The method, boiled down:
(§1)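 HepG2 cells (600/well) mixed with RealTime-Glo MT reagent, settled 5 h at 37 C/5% CO2 before compound addition. Nonlytic NanoLuc luminescence from viable-cell prosubstrate reduction read repeatedly during 40 h treatment at 37 C.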
On the technique in general: Quantitative high-throughput screening tests each substance at several concentrations.

Experiment [2] can be described thus: A CellTox Green Cytotoxicity Assay to monitor cytotoxicity in HEK293 cells - 40 hour (AID 1224871). Note: nearly all actives have a fitted effect of over 45% in size. Note: potency is the fitted concentration of half-maximal effect. The method, boiled down: (§2)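 Tox21 screen in HEK293: membrane-impermeant cyanine dye fluoresces on binding dead-cell DNA; compound pinned 5 h post-seeding, plates held at 37 C, signal read repeatedly through 40 h.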
A short description of experiment [3]: qHTS RealTime-Glo MT Cell Viability Assay in HEK293 cells - 16 hour (AID 1224872). Note: top concentration of the series differs between compounds; nearly all actives have a fitted effect of over 50% in size. Summed up:
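Nonlytic real-time viability readout: viable cells convert prosubstrate to NanoLuc substrate, giving luminescence proportional to live cell number. HEK293, 600 cells/well, compound added after 5 h, continuous culture at 37 C.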

Experiment [4] in a line: qHTS RealTime-Glo MT Cell Viability Assay in HepG2 cells - 8 hour (AID 1224873). Note: nearly all actives have a fitted effect of over 55% in size. The method, boiled down:
as §1

Experiment [5] in a line: qHTS RealTime-Glo MT Cell Viability Assay in HEK293 cells - 40 hour (AID 1224874). Note: nearly all actives have a fitted effect of over 50% in size. The note with it: RealTime-Glo luminescence; max response: stronger effect = lower value. Summed up: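 HEK293 + NanoLuc + prosubstrate, 600 cells/well; 5 h, 37 C/5% CO2; compound 23 nL in DMSO by pintool; 37 C; luminescence read at 0, 8, 16, 24, 32 and 40 h time points.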
Experiment [6] can be described thus: A CellTox Green Cytotoxicity Assay to monitor cytotoxicity in HEK293 cells - 24 hour (AID 1224875). Note: series mostly up to about 77 µM; nearly all actives have a fitted effect of over 45% in size. The method, boiled down:
as §2

Experiment [7] can be described thus: A CellTox Green Cytotoxicity Assay to monitor cytotoxicity in HepG2 cells - 16 hour (AID 1224876). Note: nearly all actives have a fitted effect of over 45% in size. The method, boiled down:
(§3)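 Measurements at 0, 8, 16, 24, 32 and 40 h of treatment captured CellTox Green fluorescence in HepG2 cells that had been co-plated with reagent and preincubated 5 h at 37 C/5% CO2.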

A short description of experiment [8]: qHTS RealTime-Glo MT Cell Viability Assay in HepG2 cells - 32 hour (AID 1224877). Note: nearly all actives have a fitted effect of over 55% in size. The method, boiled down: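 Luminescence read-out: viable HepG2 cells reduce a prosubstrate to a NanoLuc substrate, giving a signal proportional to live cell number. Reads taken at 0, 8, 16, 24, 32 and 40 h of compound exposure at 37 C.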
The nature of experiment [9]: A CellTox Green Cytotoxicity Assay to monitor cytotoxicity in HepG2 cells - 24 hour (AID 1224878). Note: nearly all actives have a fitted effect of over 45% in size. The method, boiled down:
as §3

Experiment [10] in a line: A CellTox Green Cytotoxicity Assay to monitor cytotoxicity in HepG2 cells - 40 hour (AID 1224879). Note: nearly all actives have a fitted effect of over 40% in size. The method, boiled down: as §3

Several values for one entry are separate records, joined by “and”; a condition that tells them apart may be missing. Identical values can stand only once. Records with an inconclusive call do not appear. A structure can be active in one record and inactive in another. Activity calls are given as the source filed them. Calls come from the whole dose curve; as a rule, active = well fitted curve in the direction sought with a large enough effect in the repeat runs; inconclusive = weak or mixed curves; inactive = no such curve, though single readings can be large; an effect the other way counts as inactive or inconclusive.
% is set by controls: 0 for no effect and ±100 for the full control effect.

As for `Nc1ccc(Cl)c(N)c1`, the outcome in [1], in [7] and in [8] was inactive. The Potency entry in experiment [2], in [3], in [4], in experiment [6], in experiment [9] and in [10] was “inactive” each time. The max response in [5] is -8.1% (inactive) and -8.99% (inactive).
For the compound `C=C(C)C(=O)OCC(C)C`, the compound was called inactive in experiment [1], in experiment [7] and in experiment [8]. Also, the Potency result in [2], in experiment [3], in [4], in experiment [6], in experiment [9] and in [10] was “inactive” each time. For the same compound, in [5], the max response was 0.908% (inactive) and 6.86% (inactive).
Turning to `CC(CCl)OP(=O)(OC(C)CCl)OC(C)CCl` (configuration not stated), the outcome in experiment [1], in experiment [7] and in experiment [8] was inactive. For the same compound, the Potency entry in experiment [2], in experiment [3], in [4], in experiment [6], in [9] and in experiment [10] was “inactive” throughout. The max response in [5] is -21.3% (inactive) and -15.3% (inactive).
On to `CC1(C)OC[C@@H]2O[C@@]3(C(=O)O)OC(C)(C)O[C@H]3[C@@H]2O1`, for which the result in experiment [1], in experiment [7] and in experiment [8] was inactive. For the same compound, the Potency result in [2], in [3], in experiment [4], in [6], in experiment [9] and in experiment [10] was “inactive” in each case. Further, the max response in experiment [5] was -6.82% (inactive) and 4.68% (inactive).
Take `CC1(C)NC(=O)NC1=O`: the call in [1], in [7] and in experiment [8] was inactive. Moreover, the Potency result in [2], in experiment [3], in [4], in [6], in [9] and in experiment [10] was “inactive” throughout. The max response in experiment [5] was 4.62% (inactive) and 21.9% (inactive).
As for `CCCOC(=O)c1ccccc1`, the call in experiment [1], in experiment [7] and in [8] was inactive. Moreover, the Potency result in experiment [2], in [3], in experiment [4], in experiment [6], in [9] and in [10] was “inactive” in each case. Further, the max response in experiment [5] is 4.73% (inactive) and -2.32% (inactive).
With `Cc1ccc(S(=O)(=O)N=C=O)cc1`, the call in experiment [1], in [7] and in experiment [8] was inactive. Also, the Potency entry in experiment [2], in experiment [3], in [4], in [6], in experiment [9] and in experiment [10] was “inactive” each time. Further, the max response in experiment [5] is 0.611% (inactive) and -0.578% (inactive).
Turning to `CC(C)=CCl`, the outcome in [1], in [7] and in experiment [8] was inactive. Further, the Potency entry in experiment [2], in experiment [3], in [4], in experiment [6], in [9] and in experiment [10] was “inactive” throughout. Further, the max response in experiment [5] is 8.16% (inactive) and 2.09% (inactive).
Regarding `O=C(O)c1ccccc1C(=O)O`, the Potency result in [2], in experiment [3], in experiment [4], in experiment [6], in experiment [9] and in experiment [10] was “inactive” in each case. Besides, in experiment [5], the max response was -5.44% (inactive) and 3.46% (inactive). Moreover, the call in experiment [7] and in [8] was inactive.
As to `CC(=O)OCc1ccco1`, the outcome in [1], in [7] and in experiment [8] was inactive. The Potency entry in experiment [2], in experiment [3], in [4], in [6], in experiment [9] and in [10] was “inactive” each time. For the same compound, the max response in experiment [5] was 3.13% (inactive) and 20% (inactive).
Regarding `CCCCCCCCCCO`, the compound was classed as inactive in experiment [1], in [7] and in [8]. Moreover, the Potency in experiment [2] is 24.6 µM (active) and inactive. Besides, the Potency result in [3], in experiment [4], in experiment [9] and in experiment [10] was “inactive” in each case. In addition, the max response in experiment [5] is 1.72% (inactive) and 1.45% (inactive).
Regarding `CN(C)c1ccc(O)c2c1C[C@H]1C[C@H]3[C@H](N(C)C)C(=O)C(C(N)=O)=C(O)[C@@]3(O)C(=O)C1=C2O`, the compound was called inactive in experiment [1], in [7] and in [8]. Besides, the Potency entry in [2], in experiment [3], in experiment [4], in experiment [6], in experiment [9] and in experiment [10] was “inactive” throughout. The max response in experiment [5] was -2.64% (inactive) and -1.12% (inactive).
As to `CCCCCCCCCCCC(=O)OC`, the Potency entry in experiment [2], in experiment [3], in experiment [4], in experiment [6], in experiment [9] and in [10] was “inactive” each time. Besides, the max response in experiment [5] is -2.49% (inactive) and 7.82% (inactive). The compound was called inactive in experiment [7] and in experiment [8].
Consider `O=C(O)c1ccc(C(=O)O)c(C(=O)O)c1`, for which the Potency result in [2], in experiment [3], in experiment [4], in [6], in experiment [9] and in experiment [10] was “inactive” each time. The max response in [5] was -1.73% (inactive) and 1.6% (inactive). Further, the compound was classed as inactive in [7] and in experiment [8].
As to `CC(CCO)CC(C)(C)C` (configuration not stated), the Potency entry in experiment [2], in experiment [3], in [4], in experiment [6], in experiment [9] and in experiment [10] was “inactive” each time. In addition, in [5], the max response is -6.13% (inactive) and 0.884% (inactive). Also, the call in [7] and in [8] was inactive.
Turning to `CC1(C)CC(N)CC(C)(CN)C1` (configuration not stated), the Potency result in [2], in experiment [3], in experiment [4], in [6], in experiment [9] and in experiment [10] was “inactive” in each case. Besides, the max response in experiment [5] is -9.67% (inactive) and 2.41% (inactive). Moreover, the outcome in experiment [7] and in experiment [8] was inactive.
As to `Cc1ccc([N+](=O)[O-])cc1S(=O)(=O)O`, the Potency result in [2], in experiment [3], in experiment [4], in experiment [6], in experiment [9] and in [10] was “inactive” each time. Further, the max response in [5] was 6.39% (inactive) and 7.52% (inactive). In addition, the compound was called inactive in [7] and in experiment [8].
Regarding `CCOCC(=O)O`, the Potency entry in [2], in experiment [3], in experiment [4], in experiment [6], in experiment [9] and in experiment [10] was “inactive” each time. For the same compound, the max response in experiment [5] was -1.6% (inactive) and 8.63% (inactive). Further, the compound was called inactive in experiment [7] and in experiment [8].
Regarding `C[C@]12CC[C@@H]3c4ccc(O)cc4CC[C@H]3[C@@H]1C[C@@H](O)[C@@H]2O`, the Potency result in experiment [2], in experiment [3], in [4], in experiment [6], in experiment [9] and in experiment [10] was “inactive” each time. For the same compound, in experiment [5], the max response was -25.2% (inactive). For the same compound, the compound was classed as inactive in experiment [7] and in experiment [8].
With `c1ccc2c(c1)Cc1ccccc1-2`, the Potency in [2] is 39.5 µM (active) and 54.9 µM (active). Also, the Potency result in experiment [3], in experiment [4], in experiment [9] and in experiment [10] was “inactive” throughout. In [5], the max response is -9.32% (inactive) and 10% (inactive). For the same compound, the outcome in experiment [7] and in experiment [8] was inactive.
On to `CCOC(=O)n1ccn(C)c1=S`, for which the Potency result in experiment [2], in experiment [3], in experiment [4], in experiment [6], in [9] and in [10] was “inactive” throughout. Further, the max response in experiment [5] was 1.12% (inactive) and 2.41% (inactive). The call in experiment [7] and in [8] was inactive.
On to `CC(=O)c1ccc(O)cc1`, for which the Potency entry in experiment [2], in experiment [3], in experiment [4], in experiment [6], in [9] and in [10] was “inactive” in each case. The max response in [5] is 0.924% (inactive) and -3% (inactive). The compound was called inactive in experiment [7] and in [8].

(Values after PubChem BioAssay (Tox21).)
